Measurements reported in the supplement of paper PMC10849652.
About 7,900 targets were measured; listed, in parts, are those with a hit and a random draw of the rest. About 0.6% of all pairs of compound and target were hits.

What was measured:
Test in all cases: log2 fold change, soluble protein after heating vs DMSO (PISA); higher = thermal stabilisation; K562 cells, 10 uM, 30 min; active = over 0.2 and 3.5 SD of the protein, either way, in both replicates (recomputed)
[1] = compound: CC1=C(C=C(C=C1)NC(=O)C2=CC(=CC=C2)C(C)(C)C#N)NC3=CC4=C(C=C3)N=CN(C4=O)C
Outline: (§1)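 K562 cells at 2×10^6 cells/mL were treated for 30 min with 10 μM compound, and aliquots were heated for 3 min over 48°C-58°C before pooling. Extraction used PBS with 0.5% NP-40 at 4°C, and soluble protein was the supernatant after 21,000xg for 90 min, measured by TMTpro 16plex LC-MS/MS with channel sums equalised. Thermal stability values, relative to control samples and from duplicates, are log2 fold changes.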

[2] = compound: CC1=C(C=C(C=C1)NC(=O)C2=CC(=CC=C2)N(C)C)NC(=O)C3=CC=C(C=C3)O
Outline: as §1

[3] = compound: CC1=CC=C(C=C1)SC2=C3C=C(SC3=CN=C2)C(=O)N
Outline: as §1

[4] = compound: CC1=NC(=CC=C1)C2=C(N=C(N2)C(C)(C)C)C3=CC4=NC=CN=C4C=C3
Outline: as §1

Nexturastat A = compound: CCCCN(Cc1ccc(C(=O)NO)cc1)C(=O)Nc1ccccc1 [Nexturastat A]
Outline: as §1

vemurafenib = compound: CCCS(=O)(=O)Nc1ccc(F)c(C(=O)c2c[nH]c3ncc(-c4ccc(Cl)cc4)cc23)c1F [vemurafenib]
Outline: as §1

[5] = compound: CCCS(=O)(=O)Nc1ccc(F)c(C(=O)c2c[nH]c3ncc(Cl)cc23)c1F
Outline: as §1

[6] = compound: CCCc1cc(C)[nH]c(=O)c1CNC(=O)c1cc(-c2ccnc(N3CCN(C)CC3)c2)cc2c1cnn2C(C)C
Outline: as §1

givinostat = compound: CCN(CC)Cc1ccc2cc(COC(=O)Nc3ccc(C(=O)NO)cc3)ccc2c1 [givinostat]
Outline: as §1

barasertib = compound: CCN(CCCOc1ccc2c(Nc3cc(CC(=O)Nc4cccc(F)c4)[nH]n3)ncnc2c1)CCOP(=O)(O)O [barasertib]
Outline: as §1

Measured: log2 fold change

SUPT5H (UniProt O00267)
inactive: [1] 0.004 | [2] -0.054 | [3] 0.006 | [4] 0.013 | Nexturastat A -0.067 | vemurafenib 0.008 | [5] 0.068 | [6] -0.028 | givinostat 0.035 | barasertib 0.04

SPAG9 (UniProt O60271)
inactive: [1] 0.023 | [2] -0.045 | [3] 0.002 | [4] 0.004 | Nexturastat A 0.039 | vemurafenib 0.028 | [5] 0.053 | [6] 0.014 | givinostat 0.06 | barasertib 0.037

TBC1D15 isoform 3 (UniProt Q8TC07)
inactive: [1] 0.076 | [2] -0.028 | [3] -0.003 | [4] -0.019 | Nexturastat A 0.002 | vemurafenib 0.049 | [5] 0.12 | [6] -0.015 | givinostat 0.046 | barasertib 0.068

SMARCA4 (UniProt P51532)
inactive: [1] 0.039 | [2] -0.111 | [3] -0.296 | [4] -0.028 | Nexturastat A 0.351 | vemurafenib -0.261 | [5] -0.556 | [6] -0.084 | givinostat 0.159 | barasertib 0.137

SNX9 (UniProt Q9Y5X1)
Chain of UniProt Q9Y5X1 (Q9Y5X1 whole entry, looked up): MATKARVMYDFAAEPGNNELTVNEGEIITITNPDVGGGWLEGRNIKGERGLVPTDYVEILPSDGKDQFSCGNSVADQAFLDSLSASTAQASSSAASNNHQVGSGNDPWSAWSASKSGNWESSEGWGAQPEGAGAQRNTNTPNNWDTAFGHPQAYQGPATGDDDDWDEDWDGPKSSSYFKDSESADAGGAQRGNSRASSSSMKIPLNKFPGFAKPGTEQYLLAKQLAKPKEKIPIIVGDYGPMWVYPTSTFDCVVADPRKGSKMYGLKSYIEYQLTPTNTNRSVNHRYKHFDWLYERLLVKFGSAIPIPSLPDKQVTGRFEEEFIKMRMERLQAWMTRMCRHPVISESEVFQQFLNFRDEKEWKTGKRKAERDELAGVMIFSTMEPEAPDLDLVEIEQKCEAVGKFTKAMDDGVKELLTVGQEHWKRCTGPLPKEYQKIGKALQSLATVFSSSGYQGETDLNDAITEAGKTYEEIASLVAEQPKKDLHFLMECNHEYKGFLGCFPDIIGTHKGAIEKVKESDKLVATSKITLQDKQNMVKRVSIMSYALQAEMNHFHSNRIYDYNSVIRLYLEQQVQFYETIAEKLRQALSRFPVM
inactive: [1] 0.018 | [2] -0.031 | [3] -0.002 | [4] 0.03 | Nexturastat A 0.048 | vemurafenib 0.006 | [5] 0.041 | [6] -0.027 | givinostat -0.099 | barasertib 0.007

STK39 (UniProt Q9UEW8)
inactive: [1] -0.049 | [2] 0.006 | [3] -0.016 | [4] 0.033 | Nexturastat A 0.018 | vemurafenib 0.015 | [5] 0.032 | [6] 0.053 | givinostat 0.033 | barasertib 0.033

TJP1 (UniProt Q07157)
Chain of UniProt Q07157 (Q07157 whole entry, looked up): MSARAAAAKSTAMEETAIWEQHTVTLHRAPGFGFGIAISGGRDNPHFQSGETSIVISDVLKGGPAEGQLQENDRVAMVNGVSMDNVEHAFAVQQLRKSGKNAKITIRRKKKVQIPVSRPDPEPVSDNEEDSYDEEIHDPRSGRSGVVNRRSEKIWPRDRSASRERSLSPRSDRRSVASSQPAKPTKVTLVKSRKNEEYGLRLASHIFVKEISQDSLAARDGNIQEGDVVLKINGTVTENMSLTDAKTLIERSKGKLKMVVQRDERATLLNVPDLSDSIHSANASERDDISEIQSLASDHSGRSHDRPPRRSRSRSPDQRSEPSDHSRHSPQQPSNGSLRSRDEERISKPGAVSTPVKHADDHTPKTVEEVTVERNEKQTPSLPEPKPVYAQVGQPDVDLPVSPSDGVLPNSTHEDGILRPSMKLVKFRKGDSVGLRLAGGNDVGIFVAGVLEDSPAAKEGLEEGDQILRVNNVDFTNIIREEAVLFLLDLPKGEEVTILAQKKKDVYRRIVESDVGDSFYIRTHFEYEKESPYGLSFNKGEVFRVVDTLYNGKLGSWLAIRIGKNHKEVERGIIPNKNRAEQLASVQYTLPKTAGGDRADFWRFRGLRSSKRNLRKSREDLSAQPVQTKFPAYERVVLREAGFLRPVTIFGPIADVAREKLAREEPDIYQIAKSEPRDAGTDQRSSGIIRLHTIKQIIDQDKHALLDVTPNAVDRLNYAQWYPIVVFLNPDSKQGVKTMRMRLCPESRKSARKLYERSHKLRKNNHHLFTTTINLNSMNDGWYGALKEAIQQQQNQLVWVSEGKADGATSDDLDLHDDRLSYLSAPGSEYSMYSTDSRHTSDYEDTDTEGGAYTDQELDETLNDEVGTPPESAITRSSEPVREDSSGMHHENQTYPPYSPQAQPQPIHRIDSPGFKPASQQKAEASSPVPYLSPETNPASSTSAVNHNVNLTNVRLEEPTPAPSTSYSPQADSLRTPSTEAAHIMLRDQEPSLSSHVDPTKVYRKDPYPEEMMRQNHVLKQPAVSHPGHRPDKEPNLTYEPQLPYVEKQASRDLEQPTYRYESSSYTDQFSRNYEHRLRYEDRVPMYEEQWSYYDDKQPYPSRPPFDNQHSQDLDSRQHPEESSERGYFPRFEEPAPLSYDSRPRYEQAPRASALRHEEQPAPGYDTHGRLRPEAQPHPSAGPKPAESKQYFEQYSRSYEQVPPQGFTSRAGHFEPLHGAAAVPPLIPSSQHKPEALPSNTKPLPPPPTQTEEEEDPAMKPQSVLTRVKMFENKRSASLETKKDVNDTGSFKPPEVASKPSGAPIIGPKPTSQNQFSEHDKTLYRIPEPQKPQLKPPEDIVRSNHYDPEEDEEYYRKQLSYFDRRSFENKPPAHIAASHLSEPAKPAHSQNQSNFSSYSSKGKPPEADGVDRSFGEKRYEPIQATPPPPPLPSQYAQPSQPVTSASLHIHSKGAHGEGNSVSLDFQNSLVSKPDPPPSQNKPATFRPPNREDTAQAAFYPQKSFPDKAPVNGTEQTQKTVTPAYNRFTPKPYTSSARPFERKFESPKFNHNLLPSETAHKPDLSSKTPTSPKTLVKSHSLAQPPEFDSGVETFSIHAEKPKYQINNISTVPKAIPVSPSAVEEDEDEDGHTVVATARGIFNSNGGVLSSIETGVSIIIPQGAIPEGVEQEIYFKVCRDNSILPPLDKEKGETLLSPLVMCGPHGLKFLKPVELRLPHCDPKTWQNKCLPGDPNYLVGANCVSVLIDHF
inactive: [1] 0.03 | [2] -0.039 | [3] 0.011 | [4] -0.012 | Nexturastat A -0.005 | vemurafenib 0.041 | [5] 0.065 | [6] -0.021 | givinostat 0.102 | barasertib 0.033

TAOK1 (UniProt Q7L7X3)
Chain of UniProt Q7L7X3 (Q7L7X3 whole entry, looked up): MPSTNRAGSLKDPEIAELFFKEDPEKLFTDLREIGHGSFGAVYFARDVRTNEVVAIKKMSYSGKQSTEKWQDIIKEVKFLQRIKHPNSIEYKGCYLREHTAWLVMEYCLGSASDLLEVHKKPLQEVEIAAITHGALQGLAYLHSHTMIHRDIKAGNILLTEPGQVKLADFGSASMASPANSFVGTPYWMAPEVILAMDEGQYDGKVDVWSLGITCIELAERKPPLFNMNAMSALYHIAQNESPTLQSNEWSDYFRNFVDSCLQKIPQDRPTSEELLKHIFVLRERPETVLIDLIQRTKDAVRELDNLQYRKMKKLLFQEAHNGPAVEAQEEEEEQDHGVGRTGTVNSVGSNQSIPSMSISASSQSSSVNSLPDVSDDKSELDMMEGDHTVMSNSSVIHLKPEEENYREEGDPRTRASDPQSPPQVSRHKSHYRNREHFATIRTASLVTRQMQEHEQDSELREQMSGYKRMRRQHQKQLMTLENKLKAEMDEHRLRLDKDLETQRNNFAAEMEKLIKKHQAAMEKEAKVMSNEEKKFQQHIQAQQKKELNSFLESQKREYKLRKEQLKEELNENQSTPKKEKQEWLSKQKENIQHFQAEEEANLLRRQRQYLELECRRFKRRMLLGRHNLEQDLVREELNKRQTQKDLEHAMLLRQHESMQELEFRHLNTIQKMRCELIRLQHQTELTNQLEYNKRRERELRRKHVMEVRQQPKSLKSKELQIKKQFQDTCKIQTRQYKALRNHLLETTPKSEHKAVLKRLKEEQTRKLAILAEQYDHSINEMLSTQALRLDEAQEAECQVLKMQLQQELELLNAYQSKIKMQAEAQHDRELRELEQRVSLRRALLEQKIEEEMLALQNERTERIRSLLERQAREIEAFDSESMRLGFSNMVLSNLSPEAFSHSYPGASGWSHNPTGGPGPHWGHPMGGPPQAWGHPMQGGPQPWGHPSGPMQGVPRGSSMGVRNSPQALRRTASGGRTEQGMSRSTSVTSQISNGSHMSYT
inactive: [1] -0.009 | [2] 0.007 | [3] -0.005 | [4] -0.013 | Nexturastat A 0.065 | vemurafenib 0.023 | [5] 0.011 | [6] -0.048 | givinostat 0.001 | barasertib 0.009

ST6GAL1 (UniProt P15907)
inactive: [1] 0.025 | [2] -0.032 | [3] -0.028 | [4] -0.064 | Nexturastat A -0.031 | vemurafenib -0.1 | [5] -0.069 | [6] 0.047 | givinostat -0.005 | barasertib -0.014

SNUPN (UniProt O95149)
Chain of UniProt O95149 (O95149 whole entry, looked up): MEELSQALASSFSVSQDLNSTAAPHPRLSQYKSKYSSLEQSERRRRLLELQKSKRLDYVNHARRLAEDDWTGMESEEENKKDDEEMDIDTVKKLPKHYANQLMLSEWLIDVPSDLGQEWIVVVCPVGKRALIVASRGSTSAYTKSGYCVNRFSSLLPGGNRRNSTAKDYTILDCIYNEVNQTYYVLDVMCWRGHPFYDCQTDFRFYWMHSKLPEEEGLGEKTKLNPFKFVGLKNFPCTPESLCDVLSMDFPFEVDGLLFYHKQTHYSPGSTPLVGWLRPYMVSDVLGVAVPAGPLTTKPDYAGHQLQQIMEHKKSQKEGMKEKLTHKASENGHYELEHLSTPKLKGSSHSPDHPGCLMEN
inactive: [1] -0.078 | [2] 0.052 | [3] 0.013 | [4] 0.026 | Nexturastat A -0.037 | vemurafenib -0.024 | [5] -0.065 | [6] 0.013 | givinostat -0.017 | barasertib 0.024

TAMM41 isoform 3 (UniProt Q96BW9)
inactive: [1] -0.021 | [2] -0.013 | [3] 0.049 | [4] 0.056 | Nexturastat A -0.084 | vemurafenib -0.006 | [5] 0.04 | [6] -0.062 | givinostat 0.036 | barasertib 0.046

TBC1D23 (UniProt Q9NUY8)
inactive: [1] 0.029 | [2] -0.038 | [3] 0.005 | [4] 0.005 | Nexturastat A -0.071 | vemurafenib 0.035 | [5] 0.034 | [6] -0.074 | givinostat 0.006 | barasertib 0.041

TIMM13 (UniProt Q9Y5L4)
Chain of UniProt Q9Y5L4 (Q9Y5L4 whole entry, looked up): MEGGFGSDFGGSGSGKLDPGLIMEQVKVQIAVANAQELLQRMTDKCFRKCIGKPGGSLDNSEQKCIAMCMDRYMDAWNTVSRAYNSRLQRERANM
inactive: [1] 0.086 | [2] -0.048 | [3] 0.03 | [4] 0.143 | Nexturastat A -0.19 | vemurafenib 0.072 | [5] 0.015 | [6] 0.085 | givinostat 0.089 | barasertib -0.035

SMAP (UniProt O00193)
inactive: [1] -0.018 | [2] -0.002 | [3] -0.03 | [4] 0.062 | Nexturastat A -0.059 | vemurafenib -0.006 | [5] 0.001 | [6] -0.107 | givinostat -0.02 | barasertib 0.008

TIMM10 (UniProt P62072)
Chain of UniProt P62072 (P62072 whole entry, looked up): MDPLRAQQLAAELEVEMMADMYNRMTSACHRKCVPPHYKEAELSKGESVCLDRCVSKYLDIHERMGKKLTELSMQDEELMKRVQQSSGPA
inactive: [1] 0.031 | [2] -0.078 | [3] 0.018 | [4] 0.045 | Nexturastat A -0.124 | vemurafenib 0.058 | [5] -0.093 | [6] -0.049 | givinostat -0.05 | barasertib 0.022

SMAD9 (UniProt O15198)
inactive: [1] -0.012 | [2] 0.029 | [3] 0.005 | [4] 0.028 | Nexturastat A 0.04 | vemurafenib 0.122 | [5] 0.104 | [6] -0.032 | givinostat 0.108 | barasertib 0.054

STK25 (UniProt O00506)
inactive: [1] -0.102 | [2] 0.014 | [3] -0.011 | [4] 0.029 | Nexturastat A -0.006 | vemurafenib -0.021 | [5] 0.011 | [6] -0.052 | givinostat 0.056 | barasertib 0.025

SRSF2 (UniProt Q01130)
inactive: [1] -0.023 | [2] 0.053 | [3] -0.033 | [4] -0.032 | Nexturastat A 0.036 | vemurafenib -0.046 | [5] -0.025 | [6] -0.023 | givinostat 0.005 | barasertib -0.007

STK26 (UniProt Q9P289)
Chain of UniProt Q9P289 (Q9P289 whole entry, looked up): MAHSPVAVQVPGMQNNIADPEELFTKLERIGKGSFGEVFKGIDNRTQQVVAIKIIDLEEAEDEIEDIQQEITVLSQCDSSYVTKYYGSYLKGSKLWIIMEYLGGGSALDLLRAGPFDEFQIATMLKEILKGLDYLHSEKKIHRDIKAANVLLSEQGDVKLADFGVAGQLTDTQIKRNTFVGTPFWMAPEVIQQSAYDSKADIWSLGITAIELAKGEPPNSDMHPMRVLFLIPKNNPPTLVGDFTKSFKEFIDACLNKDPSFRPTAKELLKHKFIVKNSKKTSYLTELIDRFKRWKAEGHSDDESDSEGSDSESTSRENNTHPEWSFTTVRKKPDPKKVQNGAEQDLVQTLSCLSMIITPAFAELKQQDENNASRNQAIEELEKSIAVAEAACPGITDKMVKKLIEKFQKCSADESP
inactive: [1] -0.083 | [2] -0.037 | [3] 0.068 | [4] 0.015 | Nexturastat A 0.044 | vemurafenib -0.04 | [5] -0.03 | [6] 0.014 | givinostat 0.086 | barasertib 0.08

SPCS2 (UniProt Q15005)
inactive: [1] 0.011 | [2] 0.004 | [3] 0 | [4] 0.3 | Nexturastat A -0.052 | vemurafenib 0.075 | [5] 0.058 | [6] -0.011 | givinostat -0.009 | barasertib 0.025

SSR3 isoform 2 (UniProt Q9UNL2)
inactive: [1] -0.032 | [2] 0.123 | [3] -0.014 | [4] 0.022 | Nexturastat A -0.103 | vemurafenib 0.11 | [5] -0.011 | [6] -0.075 | givinostat -0.042 | barasertib 0.017

STOM (UniProt P27105)
inactive: [1] -0.035 | [2] 0.025 | [3] -0.041 | [4] -0.002 | Nexturastat A 0.007 | vemurafenib 0.01 | [5] -0.053 | [6] -0.092 | givinostat 0.005 | barasertib -0.017

SLC35A1 (UniProt P78382)
inactive: [1] -0.027 | [2] 0 | [3] -0.045 | [4] 0.06 | Nexturastat A -0.037 | [5] 0 | [6] -0.07 | givinostat -0.024 | barasertib -0.05
active: vemurafenib 0.382

SLK isoform 2 (UniProt Q9H2G2)
inactive: [1] -0.078 | [2] -0.07 | [3] 0.051 | [4] 0.02 | Nexturastat A -0.007 | vemurafenib 0.03 | [5] 0.092 | [6] 0.026 | givinostat 0 | barasertib 0.047

SLC38A9 (UniProt Q8NBW4)
inactive: [1] 0.075 | [2] 0.007 | [3] -0.05 | [4] 0.023 | Nexturastat A 0.088 | vemurafenib -0.036 | [5] -0.012 | [6] -0.105 | givinostat 0.021 | barasertib -0.006

SLC27A4 (UniProt Q6P1M0)
Chain of UniProt Q6P1M0 (Q6P1M0 whole entry, looked up): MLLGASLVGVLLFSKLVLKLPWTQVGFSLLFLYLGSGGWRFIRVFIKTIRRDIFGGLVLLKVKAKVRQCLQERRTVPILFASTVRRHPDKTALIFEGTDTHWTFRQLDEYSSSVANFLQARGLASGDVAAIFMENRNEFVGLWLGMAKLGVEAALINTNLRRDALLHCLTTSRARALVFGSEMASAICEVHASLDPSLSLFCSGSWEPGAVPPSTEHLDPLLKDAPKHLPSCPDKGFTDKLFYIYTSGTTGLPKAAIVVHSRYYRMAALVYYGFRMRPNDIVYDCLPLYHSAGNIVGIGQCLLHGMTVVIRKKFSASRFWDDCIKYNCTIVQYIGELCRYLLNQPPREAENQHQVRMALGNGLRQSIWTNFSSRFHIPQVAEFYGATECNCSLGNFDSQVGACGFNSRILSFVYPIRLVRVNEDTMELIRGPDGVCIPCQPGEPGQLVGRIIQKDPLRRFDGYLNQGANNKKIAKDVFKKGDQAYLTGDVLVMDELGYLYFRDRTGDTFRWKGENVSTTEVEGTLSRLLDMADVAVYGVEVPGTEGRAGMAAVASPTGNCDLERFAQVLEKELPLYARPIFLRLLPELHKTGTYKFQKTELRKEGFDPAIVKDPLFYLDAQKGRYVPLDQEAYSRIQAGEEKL
inactive: [1] -0.074 | [2] -0.072 | [3] 0.011 | [4] -0.096 | Nexturastat A -0.014 | vemurafenib -0.039 | [5] -0.031 | [6] -0.017 | givinostat 0.021 | barasertib 0.056

SSR4 (UniProt P51571)
inactive: [1] -0.004 | [2] 0.012 | [3] 0.064 | [4] 0.039 | Nexturastat A -0.046 | vemurafenib -0.014 | [5] 0.081 | [6] -0.035 | givinostat 0.03 | barasertib -0.052

THADA (UniProt Q6YHU6)
inactive: [1] 0.03 | [2] -0.038 | [3] 0.019 | [4] -0.01 | Nexturastat A -0.021 | vemurafenib 0.038 | [5] 0.06 | [6] 0.039 | givinostat -0.006 | barasertib 0.07

TBC1D20 isoform 3 (UniProt Q96BZ9)
inactive: [1] -0.048 | [2] 0.04 | [3] 0.128 | [4] 0.037 | Nexturastat A 0 | vemurafenib 0.083 | [5] 0.166 | [6] -0.14 | givinostat 0.076 | barasertib 0.034

SRI (UniProt P30626)
inactive: [1] 0.035 | [2] -0.092 | [3] 0.094 | [4] 0.037 | Nexturastat A -0.073 | vemurafenib 0.092 | [5] 0.045 | [6] -0.055 | givinostat -0.03 | barasertib 0.107
